# Source: PubChem (The Scripps Research Institute Molecular Screening Center)
# The list is not random: actives were taken first. Their share in the collection is about 3.4%.
# MITF inh = MITF inhibitors, primary screen, biochemical, AlphaScreen, human. Microphthalmia-associated transcription factor (Homo sapiens), O75030. AlphaScreen MITF homodimerization, bead proximity signal. inhibition, % at 2.6 µM. 0.91% of 650,000 active. AID 1259374, 2018; in the data active = inhibition above about 50%;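 also: 0% = vehicle wells with protein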
# TEAD-YAP inh = TEAD-YAP interaction inhibition, primary screen, TEAD-YAP interaction inhibitor project, luminescence, HEK-TIYL cells; inhibition, % at 9.12 µM; 1.4% of 640,000 active; TEAD-Gal4/YAP UAS-luciferase luminescence; AID 1259422, 2018; in the data active = inhibition above about 32%;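 also: 0% = median of test compound wells and 100% = reference inhibitor wells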
# GPR151 ag = activators of human GPR151, primary screen, cell-based, PathHunter beta-arrestin, luminescence; 1% of 650,000 active; AID 1508602, 2020; G-protein coupled receptor 151 (Homo sapiens), Q8TDV0; activation, % at 11.2 µM; PathHunter beta-arrestin GPR151 cells; in the data active = activation above about 4.9%;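 also: 0% = median of compound wells and 100% = cells with positive control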
# Target sequence (Q8TDV0 whole entry, looked up): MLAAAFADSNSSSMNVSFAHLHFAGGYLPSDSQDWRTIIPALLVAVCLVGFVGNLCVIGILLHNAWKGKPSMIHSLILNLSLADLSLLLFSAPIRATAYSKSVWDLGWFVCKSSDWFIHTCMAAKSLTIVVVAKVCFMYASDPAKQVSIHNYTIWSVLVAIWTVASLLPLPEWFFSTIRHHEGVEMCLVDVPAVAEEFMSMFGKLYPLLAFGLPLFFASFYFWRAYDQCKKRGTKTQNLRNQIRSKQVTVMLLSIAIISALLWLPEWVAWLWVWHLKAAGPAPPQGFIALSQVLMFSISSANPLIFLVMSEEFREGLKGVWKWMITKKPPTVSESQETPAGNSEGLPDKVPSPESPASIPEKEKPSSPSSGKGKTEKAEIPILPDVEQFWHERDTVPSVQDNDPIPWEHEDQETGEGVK
# FBW7 activator = FBW7 E3 ligase activators, primary screen, biochemical, AlphaScreen, human; F-box/WD repeat-containing protein 7 (Homo sapiens), Q969H0; AlphaScreen FBW7–phospho-cyclin E peptide binding, activator screen; normalized activity (activation), % at 26.1 µM; 0.13% of 650,000 active; AID 1259310, 2017; in the data active = normalized activity above about 1.9%;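 also: purified mutant Fbw7 with reduced substrate affinity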
# Starred values were filed as active, the others as inactive.
SMILES,MITF inh,TEAD-YAP inh,GPR151 ag,FBW7 activator
COC(=O)c1sccc1NC(=O)C(=O)Nc1ccc2nc3n(c(=O)c2c1)CCCCC3,6,-1,0,0
CC1CCc2nc(/C(C#N)=C\c3ccco3)sc2C1 (centres undefined),-2,70*,-1,0
COC(=O)c1c(S(=O)(=O)NC2CC2)sc2c1CCN(Cc1c(F)cccc1F)C2,3,10,1,0
Cc1nonc1C(=O)NCC1Cc2c(F)ccc(-c3ccc(C(=O)C4CC4)cc3)c2O1 (centres undefined),-14,63*,-1,0
Cc1sc2nc(C)n(CCO)c(=O)c2c1C,2,5,1,0
CCOC(=O)C/C(C)=N/c1ccnn1-c1ccccc1,2,76*,-4,0
O=C(CSc1nc2[nH]ncc2c(=O)n1-c1ccccc1)Nc1ccc(C(F)(F)F)cc1,-14,25,0,0
COc1ccccc1N=C(NN)c1ccc2ccccc2n1,10,-32,0,0
CNCC(O)Cn1ccc2ccccc21 (centres undefined),4,12,1,0
CC1Oc2nc3ccccc3cc2CN(Cc2ccc3c(c2)OCO3)C1=O (centres undefined),2,-4,1,0
COc1cccc(C2C(C#N)=C(N)N(N(C)C)C3=C2C(=O)CC(c2ccccc2)C3)c1OC (centres undefined),21,55*,-2,0
COc1cccc(N2CC(O)=C(c3nc4ccccc4[nH]3)C2=N)c1,1,37*,1,0
O=c1c2sc(=S)n(-c3ccccc3)c2nc(SCc2nc3ccccc3[nH]2)n1-c1ccccc1,-7,33*,-2,0
C=CCn1c(=O)c2c(nc3n(-c4ccccc4C)c(C)c(C)n23)n(C)c1=O,14,14,2,0
CCC(=O)Nc1sc2c(c1C(N)=O)CCCC2,-10,11,1,0
COc1cccc2ccc(CN3CCN(C4CCCC4)C(CCO)C3)nc12 (centres undefined),7,11,1,0
Nc1ncc([N+](=O)[O-])c(Oc2ccccc2F)n1,5,-1,0,0
COc1ccc2[nH]c(=O)c(=O)[nH]c2c1,35,12,1,0
C[C@H](NC(=O)N1CCC2(CC1)NCCc1c2[nH]c2ccc(Cl)cc12)c1ccccc1,6,37*,0,0
CCc1ccc(NC(=O)c2cnn3ccccc23)cc1,4,89*,-5,0
CNC(=O)/C(=C\c1ccccc1)NC(=O)c1ccccc1,8,-10,0,0
COc1ccc(C(=O)NNC(=O)C(=O)Nc2cc(OC)ccc2OC)cc1,7,2,0,0
COc1ccccc1NC(=O)N1CCC(c2nc3ccc(C)cc3[nH]2)CC1,-3,64*,0,0
CCc1c(C)nc(SCC(=O)N(C(C)C)C(C)C)[nH]c1=O,18,10,0,0
Cc1cc(C)c(C)c(OCCn2ccnc2)c1,13,-10,-1,2
SMILES,MITF inh,TEAD-YAP inh,GPR151 ag,FBW7 activator
Cc1ccc(NC(=O)CC2Sc3ccccc3NC2=O)c([N+](=O)[O-])c1 (centres undefined),2,48*,1,0
COC1CC(NC(=O)c2cnc(N3CCN(c4ncccn4)CC3)c3ccccc23)CC(OC)C1OC (centres undefined),-3,72*,2,0
Cc1ccc(C(=O)Nc2sc3c(c2C(=O)O)CCCC3)o1,-11,40*,-6,0
NC(=O)c1ccc(SC(F)(F)F)cc1,1,-3,1,0
CSC1=C(C#N)C(c2cccc(Oc3ccccc3)c2)CC(=O)N1 (centres undefined),20,6,2,0
CNC(=O)c1ccccc1Nc1cc(NC(=O)Cc2ccccc2F)ncc1C(F)(F)F,9,81*,0,0
COc1ccc(-c2cc3nc4c(c(N5CCC(O)CC5)n3n2)CCCC4)cc1,-3,38*,1,0
COc1ccc(/C=C(/C#N)c2cccc(F)c2)c(OC)c1,-3,43*,-1,0
COc1cc(-c2[nH]nc3c2C(c2ccccc2Br)C(C#N)=C(N)O3)cc(OC)c1OC (centres undefined),-3,36*,0,0
